Holding throughout (assay): DAPPL (digital affinity profiling via proximity ligation, sequencing); 10 mM Tris-HCl pH 7.5, 50 mM NaCl, 1 mM DTT, 4% glycerol, room temperature, 30 min; GST-TFs on glutathione beads, 16-mer random dsDNA library, 0.1% formaldehyde crosslink after washing; high values mean tight binding
Conditions in all cases: protein: recombinant; tags: N-terminal GST; dsDNA, one strand shown

The target of assay [1] is T1, FLI1 (Homo sapiens, UniProt Q01543 1-452).
T1 sequence: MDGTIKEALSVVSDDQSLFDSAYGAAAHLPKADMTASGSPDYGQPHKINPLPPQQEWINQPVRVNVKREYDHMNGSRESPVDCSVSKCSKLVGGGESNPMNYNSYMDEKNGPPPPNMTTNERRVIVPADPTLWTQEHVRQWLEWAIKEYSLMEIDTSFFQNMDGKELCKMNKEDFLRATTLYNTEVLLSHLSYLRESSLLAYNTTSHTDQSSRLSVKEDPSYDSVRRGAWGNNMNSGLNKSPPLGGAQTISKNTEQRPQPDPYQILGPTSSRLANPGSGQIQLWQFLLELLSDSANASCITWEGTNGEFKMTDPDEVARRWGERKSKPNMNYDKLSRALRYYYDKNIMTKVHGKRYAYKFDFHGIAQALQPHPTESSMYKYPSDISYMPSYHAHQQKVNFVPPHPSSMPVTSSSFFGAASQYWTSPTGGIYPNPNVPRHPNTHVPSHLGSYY
The method, boiled down: (§1)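 The binding signal reported is, for every hexamer, its read frequency for a factor over its read frequency for the tag-only sample. Reads came from pools of yeast-expressed, GST-fused human transcription factors on glutathione beads, barcoded with DNA and mixed with that sample, which were incubated with 200 nmole of a random double-stranded 16-mer DNA library in Tris/NaCl/DTT/glycerol buffer at room temperature for 30 min. After washing, the pools were crosslinked with 0.1% formaldehyde, proximity-ligated with BsaI/T4 ligase for 1 h at 37 °C, PCR-amplified and sequenced on an Illumina NextSeq500.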

Assay [2] concerns the target T2, ELK1 (Homo sapiens, UniProt P19419 1-428).
T2 sequence: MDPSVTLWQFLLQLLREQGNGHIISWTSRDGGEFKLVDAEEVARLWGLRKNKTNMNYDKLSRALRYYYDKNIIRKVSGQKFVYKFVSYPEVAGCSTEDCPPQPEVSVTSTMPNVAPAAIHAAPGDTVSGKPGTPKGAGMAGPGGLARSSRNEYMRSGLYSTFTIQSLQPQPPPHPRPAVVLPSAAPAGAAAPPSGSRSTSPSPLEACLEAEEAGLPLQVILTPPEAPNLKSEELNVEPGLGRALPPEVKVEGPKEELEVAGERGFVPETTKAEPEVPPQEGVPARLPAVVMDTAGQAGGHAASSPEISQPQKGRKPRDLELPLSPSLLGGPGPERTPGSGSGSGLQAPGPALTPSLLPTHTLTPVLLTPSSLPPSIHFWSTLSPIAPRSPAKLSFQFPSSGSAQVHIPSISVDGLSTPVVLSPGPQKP
The method, boiled down: as §1

Assay [3] has as its target T3, GABPA (Homo sapiens, UniProt Q06546 1-454).
T3 sequence: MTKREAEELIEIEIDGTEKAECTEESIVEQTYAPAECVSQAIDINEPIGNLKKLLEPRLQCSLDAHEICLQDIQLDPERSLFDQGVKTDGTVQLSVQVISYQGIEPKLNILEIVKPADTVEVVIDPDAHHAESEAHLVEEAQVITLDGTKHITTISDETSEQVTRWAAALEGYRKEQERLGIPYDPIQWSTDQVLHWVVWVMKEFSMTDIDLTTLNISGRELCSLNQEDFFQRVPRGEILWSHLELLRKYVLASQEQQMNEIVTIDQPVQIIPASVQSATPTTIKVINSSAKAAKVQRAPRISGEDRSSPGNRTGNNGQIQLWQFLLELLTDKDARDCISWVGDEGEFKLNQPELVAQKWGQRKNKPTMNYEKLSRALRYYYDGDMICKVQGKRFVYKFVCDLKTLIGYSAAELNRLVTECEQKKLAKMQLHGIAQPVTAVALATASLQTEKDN
The method, boiled down: as §1

Assay [4] has as its target T4, ERG (Homo sapiens, UniProt P11308 1-479).
T4 sequence: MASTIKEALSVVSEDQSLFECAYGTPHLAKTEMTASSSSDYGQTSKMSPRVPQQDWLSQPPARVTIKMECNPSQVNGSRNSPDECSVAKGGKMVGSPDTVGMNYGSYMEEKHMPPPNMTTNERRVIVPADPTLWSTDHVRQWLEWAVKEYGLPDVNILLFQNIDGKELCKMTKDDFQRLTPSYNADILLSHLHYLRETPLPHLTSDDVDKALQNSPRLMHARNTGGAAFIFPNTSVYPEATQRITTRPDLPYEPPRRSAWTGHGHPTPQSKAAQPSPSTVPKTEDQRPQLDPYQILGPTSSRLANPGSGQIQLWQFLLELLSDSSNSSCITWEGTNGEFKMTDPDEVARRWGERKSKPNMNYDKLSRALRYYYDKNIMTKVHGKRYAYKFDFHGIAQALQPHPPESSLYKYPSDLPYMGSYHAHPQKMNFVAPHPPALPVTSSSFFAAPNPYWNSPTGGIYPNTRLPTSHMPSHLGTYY
The essentials:
as §1

Assay [5] has as its target ELF1 (Homo sapiens, UniProt P32519 1-619). The method, boiled down: as §1
For assay [6], the target named is T5, EHF (Homo sapiens, UniProt Q9NZC4 1-300).
T5 sequence: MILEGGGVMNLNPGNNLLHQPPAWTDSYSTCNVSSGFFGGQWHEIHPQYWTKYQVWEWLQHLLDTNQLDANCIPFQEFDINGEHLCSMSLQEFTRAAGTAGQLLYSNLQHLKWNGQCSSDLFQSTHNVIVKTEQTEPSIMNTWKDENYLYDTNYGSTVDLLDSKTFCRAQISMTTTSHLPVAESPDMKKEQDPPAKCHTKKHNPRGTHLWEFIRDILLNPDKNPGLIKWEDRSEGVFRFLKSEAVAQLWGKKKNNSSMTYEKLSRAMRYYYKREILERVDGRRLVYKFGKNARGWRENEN
The essentials:
as §1

Assay [7] concerns the target SPI1 (Homo sapiens, UniProt P17947 1-270). The method, boiled down: as §1
In assay [8] the target is SPIB (Homo sapiens, UniProt Q01892 1-262). The essentials:
as §1

In assay [9] the target is T6, ELK3 (Homo sapiens, UniProt P41970 1-407).
T6 sequence: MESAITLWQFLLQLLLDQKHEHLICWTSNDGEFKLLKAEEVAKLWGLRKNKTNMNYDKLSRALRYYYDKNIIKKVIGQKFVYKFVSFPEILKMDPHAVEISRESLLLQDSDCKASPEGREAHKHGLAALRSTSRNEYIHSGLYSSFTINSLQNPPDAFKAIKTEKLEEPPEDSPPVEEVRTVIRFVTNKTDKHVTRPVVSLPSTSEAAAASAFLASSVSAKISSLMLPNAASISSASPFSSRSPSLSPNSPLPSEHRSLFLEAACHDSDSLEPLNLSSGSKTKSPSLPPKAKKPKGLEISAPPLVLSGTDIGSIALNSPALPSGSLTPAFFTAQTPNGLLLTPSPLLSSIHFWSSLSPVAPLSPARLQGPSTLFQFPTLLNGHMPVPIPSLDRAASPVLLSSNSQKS
The method, boiled down:
as §1

In assay [10] the target is T7, FEV (Homo sapiens, UniProt Q99581 1-238).
T7 sequence: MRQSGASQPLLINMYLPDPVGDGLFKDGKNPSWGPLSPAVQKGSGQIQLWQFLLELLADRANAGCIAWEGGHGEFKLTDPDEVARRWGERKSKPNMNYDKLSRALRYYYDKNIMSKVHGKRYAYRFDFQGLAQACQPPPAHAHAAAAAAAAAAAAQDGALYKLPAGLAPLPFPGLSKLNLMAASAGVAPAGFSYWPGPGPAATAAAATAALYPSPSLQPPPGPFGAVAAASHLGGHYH
The essentials: as §1

In assay [11] the target is ETV5 (Homo sapiens, UniProt P41161 1-510). The essentials: as §1
Assay [12] has as its target T8, SPIC (Homo sapiens, UniProt Q8N5J4 1-248).
T8 sequence: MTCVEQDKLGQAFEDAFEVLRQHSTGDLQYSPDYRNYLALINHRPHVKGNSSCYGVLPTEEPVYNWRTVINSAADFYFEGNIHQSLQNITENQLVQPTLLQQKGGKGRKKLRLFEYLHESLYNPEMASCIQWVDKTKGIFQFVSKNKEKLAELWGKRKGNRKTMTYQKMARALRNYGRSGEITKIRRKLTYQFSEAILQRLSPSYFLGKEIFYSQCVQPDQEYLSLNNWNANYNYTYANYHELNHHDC
The method, boiled down: as §1

The target of assay [13] is ELF4 (Homo sapiens, UniProt Q99607 1-663). The method, boiled down: as §1
In assay [14] the target is T9, ELK4 (Homo sapiens, UniProt P28324-2 1-405).
T9 sequence: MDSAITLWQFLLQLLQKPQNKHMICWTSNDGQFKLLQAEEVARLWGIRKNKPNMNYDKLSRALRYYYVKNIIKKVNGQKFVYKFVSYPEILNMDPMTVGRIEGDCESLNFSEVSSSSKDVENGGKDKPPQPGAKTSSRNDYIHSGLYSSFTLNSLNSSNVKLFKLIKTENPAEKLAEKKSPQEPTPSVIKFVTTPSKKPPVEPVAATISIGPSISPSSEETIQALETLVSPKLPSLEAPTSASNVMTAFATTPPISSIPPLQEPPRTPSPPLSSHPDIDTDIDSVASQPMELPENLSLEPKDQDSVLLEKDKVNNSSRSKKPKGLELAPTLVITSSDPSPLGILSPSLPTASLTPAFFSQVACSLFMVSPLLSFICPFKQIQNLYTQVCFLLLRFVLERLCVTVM
The essentials: as §1

The target of assay [15] is T10, ETV2 (Homo sapiens, UniProt O00321 1-342).
T10 sequence: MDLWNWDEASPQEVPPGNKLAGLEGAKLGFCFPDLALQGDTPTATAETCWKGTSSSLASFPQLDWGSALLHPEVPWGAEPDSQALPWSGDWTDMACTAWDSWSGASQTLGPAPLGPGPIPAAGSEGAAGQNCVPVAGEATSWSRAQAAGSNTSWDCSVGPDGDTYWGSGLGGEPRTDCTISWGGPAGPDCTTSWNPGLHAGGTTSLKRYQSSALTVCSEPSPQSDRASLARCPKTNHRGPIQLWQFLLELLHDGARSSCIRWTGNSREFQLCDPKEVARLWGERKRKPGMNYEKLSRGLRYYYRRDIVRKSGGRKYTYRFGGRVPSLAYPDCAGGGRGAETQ
The method, boiled down:
as §1

The target of assay [16] is T11, ELF3 (Homo sapiens, UniProt P78545 1-371).
T11 sequence: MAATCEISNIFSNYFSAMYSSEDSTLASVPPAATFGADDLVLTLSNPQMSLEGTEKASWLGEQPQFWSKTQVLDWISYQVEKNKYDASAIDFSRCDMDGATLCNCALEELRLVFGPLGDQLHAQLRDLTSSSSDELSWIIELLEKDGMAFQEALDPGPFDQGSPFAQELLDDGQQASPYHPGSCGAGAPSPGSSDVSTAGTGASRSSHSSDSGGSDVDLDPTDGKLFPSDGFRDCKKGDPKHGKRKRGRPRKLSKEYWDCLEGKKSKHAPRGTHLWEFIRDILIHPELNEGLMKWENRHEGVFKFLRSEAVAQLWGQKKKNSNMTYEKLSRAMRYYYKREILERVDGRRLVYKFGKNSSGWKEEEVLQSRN
The method, boiled down: as §1

Assay [17] deals with ETV1 (Homo sapiens, UniProt P50549 1-477). The essentials:
as §1

For assay [18], the target named is CRX (Homo sapiens, UniProt O43186 1-299). The method, boiled down: as §1
Chain of CRX (O43186 whole entry): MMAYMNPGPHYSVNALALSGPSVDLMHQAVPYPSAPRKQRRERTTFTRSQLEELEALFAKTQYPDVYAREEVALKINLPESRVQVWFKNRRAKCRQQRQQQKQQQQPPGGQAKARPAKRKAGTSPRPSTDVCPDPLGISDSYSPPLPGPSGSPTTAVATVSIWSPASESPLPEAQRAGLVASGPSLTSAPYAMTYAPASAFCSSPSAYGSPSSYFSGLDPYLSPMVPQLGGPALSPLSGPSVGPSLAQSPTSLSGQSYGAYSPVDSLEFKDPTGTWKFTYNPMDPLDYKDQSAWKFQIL

Chain of ETV5 (P41161 whole entry): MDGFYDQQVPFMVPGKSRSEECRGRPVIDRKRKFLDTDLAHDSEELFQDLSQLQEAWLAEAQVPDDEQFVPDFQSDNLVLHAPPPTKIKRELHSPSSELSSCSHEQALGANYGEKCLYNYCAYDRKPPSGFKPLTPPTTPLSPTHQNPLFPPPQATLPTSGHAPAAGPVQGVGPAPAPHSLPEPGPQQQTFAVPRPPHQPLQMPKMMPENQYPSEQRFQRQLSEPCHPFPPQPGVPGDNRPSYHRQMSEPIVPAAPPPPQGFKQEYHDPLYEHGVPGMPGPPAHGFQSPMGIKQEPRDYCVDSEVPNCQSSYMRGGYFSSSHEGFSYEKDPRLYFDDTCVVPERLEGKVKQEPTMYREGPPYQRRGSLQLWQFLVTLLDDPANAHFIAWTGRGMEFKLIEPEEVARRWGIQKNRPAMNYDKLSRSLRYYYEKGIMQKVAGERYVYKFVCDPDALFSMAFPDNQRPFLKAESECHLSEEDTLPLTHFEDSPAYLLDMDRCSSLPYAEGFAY
Chain of ELF1 (P32519 whole entry): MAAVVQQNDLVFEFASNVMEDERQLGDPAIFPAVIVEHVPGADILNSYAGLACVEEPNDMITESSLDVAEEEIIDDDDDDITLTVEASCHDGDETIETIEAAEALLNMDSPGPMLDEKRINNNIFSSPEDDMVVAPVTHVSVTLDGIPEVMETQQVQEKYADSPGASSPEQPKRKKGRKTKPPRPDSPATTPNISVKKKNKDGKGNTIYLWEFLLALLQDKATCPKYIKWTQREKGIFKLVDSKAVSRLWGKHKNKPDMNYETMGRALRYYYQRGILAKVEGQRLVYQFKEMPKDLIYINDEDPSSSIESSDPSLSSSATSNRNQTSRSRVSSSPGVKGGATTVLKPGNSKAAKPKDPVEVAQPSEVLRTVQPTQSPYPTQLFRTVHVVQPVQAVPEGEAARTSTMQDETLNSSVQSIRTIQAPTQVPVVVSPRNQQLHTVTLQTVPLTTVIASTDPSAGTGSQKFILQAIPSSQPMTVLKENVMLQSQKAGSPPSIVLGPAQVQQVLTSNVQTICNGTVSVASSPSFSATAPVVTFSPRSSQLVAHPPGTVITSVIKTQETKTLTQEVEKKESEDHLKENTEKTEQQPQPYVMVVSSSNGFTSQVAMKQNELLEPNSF
Chain of SPIB (Q01892 whole entry): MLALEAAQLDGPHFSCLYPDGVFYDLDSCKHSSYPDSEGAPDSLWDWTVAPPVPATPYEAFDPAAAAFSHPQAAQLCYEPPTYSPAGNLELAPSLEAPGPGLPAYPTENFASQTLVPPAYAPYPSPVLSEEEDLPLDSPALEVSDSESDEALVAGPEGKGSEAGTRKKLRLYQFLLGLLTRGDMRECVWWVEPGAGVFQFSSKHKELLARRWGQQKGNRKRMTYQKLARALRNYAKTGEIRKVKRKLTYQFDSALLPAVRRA
Chain of ELF4 (Q99607 whole entry): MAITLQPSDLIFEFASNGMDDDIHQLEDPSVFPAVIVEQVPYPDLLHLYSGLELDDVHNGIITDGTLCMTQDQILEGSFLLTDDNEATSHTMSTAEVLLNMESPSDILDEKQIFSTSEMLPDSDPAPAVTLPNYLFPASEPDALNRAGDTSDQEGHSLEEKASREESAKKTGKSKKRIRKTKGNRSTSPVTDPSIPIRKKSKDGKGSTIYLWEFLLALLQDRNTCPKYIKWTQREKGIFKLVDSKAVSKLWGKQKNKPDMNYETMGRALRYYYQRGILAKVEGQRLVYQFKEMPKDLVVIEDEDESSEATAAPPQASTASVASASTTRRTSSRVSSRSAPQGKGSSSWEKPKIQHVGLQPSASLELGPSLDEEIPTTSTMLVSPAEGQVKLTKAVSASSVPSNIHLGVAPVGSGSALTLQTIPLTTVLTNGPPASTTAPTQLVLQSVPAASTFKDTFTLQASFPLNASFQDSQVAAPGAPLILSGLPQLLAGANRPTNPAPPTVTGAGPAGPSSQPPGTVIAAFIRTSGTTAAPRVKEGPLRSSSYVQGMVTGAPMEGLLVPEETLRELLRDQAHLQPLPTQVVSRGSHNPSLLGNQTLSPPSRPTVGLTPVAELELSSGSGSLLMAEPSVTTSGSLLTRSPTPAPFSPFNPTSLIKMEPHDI
Chain of ETV1 (P50549 whole entry): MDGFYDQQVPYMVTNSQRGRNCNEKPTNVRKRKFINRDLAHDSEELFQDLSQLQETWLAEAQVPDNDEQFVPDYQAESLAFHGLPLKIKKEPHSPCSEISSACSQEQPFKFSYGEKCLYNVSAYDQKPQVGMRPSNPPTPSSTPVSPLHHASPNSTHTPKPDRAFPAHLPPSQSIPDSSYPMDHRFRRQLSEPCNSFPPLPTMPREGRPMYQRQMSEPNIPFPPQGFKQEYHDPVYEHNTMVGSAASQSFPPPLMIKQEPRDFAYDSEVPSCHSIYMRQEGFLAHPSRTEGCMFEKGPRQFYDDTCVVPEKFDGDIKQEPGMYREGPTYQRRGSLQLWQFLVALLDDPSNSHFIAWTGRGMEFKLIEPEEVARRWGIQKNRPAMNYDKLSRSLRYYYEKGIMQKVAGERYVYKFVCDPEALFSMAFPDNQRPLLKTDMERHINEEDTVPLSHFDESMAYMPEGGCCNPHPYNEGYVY

In the case of CGGAAG, the binding signal in [1] was 2.85 fold enrichment (6-mer frequency, TF over GST control); in [2], 3.3 fold enrichment (6-mer frequency, TF over GST control); in [3], 2.61 fold enrichment (6-mer frequency, TF over GST control); in [4], 3.44 fold enrichment (6-mer frequency, TF over GST control); in assay [5] it was 2.8 fold enrichment (6-mer frequency, TF over GST control); in [6] it was 3.07 fold enrichment (6-mer frequency, TF over GST control). Besides, the binding signal in assay [7] was 3.49 fold enrichment (6-mer frequency, TF over GST control); in assay [8], 3.01 fold enrichment (6-mer frequency, TF over GST control); in assay [9], 3.41 fold enrichment (6-mer frequency, TF over GST control); in assay [10] it was 3.68 fold enrichment (6-mer frequency, TF over GST control); in assay [11], 3.27 fold enrichment (6-mer frequency, TF over GST control); in assay [12], 2.79 fold enrichment (6-mer frequency, TF over GST control). Moreover, the binding signal in assay [13] was 2.61 fold enrichment (6-mer frequency, TF over GST control); in assay [14], 2.16 fold enrichment (6-mer frequency, TF over GST control); in assay [15] it was 2.63 fold enrichment (6-mer frequency, TF over GST control); in assay [16], 3.01 fold enrichment (6-mer frequency, TF over GST control); in assay [17] it was 3.2 fold enrichment (6-mer frequency, TF over GST control).

Consider GTAATG, for which the binding signal was 1.07 fold enrichment (6-mer frequency, TF over GST control) in assay [1]; 1.07 fold enrichment (6-mer frequency, TF over GST control) in assay [2]; 1.16 fold enrichment (6-mer frequency, TF over GST control) in assay [3]; 1.05 fold enrichment (6-mer frequency, TF over GST control) in assay [4]; 1.11 fold enrichment (6-mer frequency, TF over GST control) in assay [5]; 1.12 fold enrichment (6-mer frequency, TF over GST control) in assay [6]. Moreover, the binding signal in [8] was 1.06 fold enrichment (6-mer frequency, TF over GST control); in assay [9], 1.03 fold enrichment (6-mer frequency, TF over GST control); in assay [10], 1.03 fold enrichment (6-mer frequency, TF over GST control); in assay [11], 1.09 fold enrichment (6-mer frequency, TF over GST control); in assay [12], 1.02 fold enrichment (6-mer frequency, TF over GST control); in [13], 1.08 fold enrichment (6-mer frequency, TF over GST control). Besides, the binding signal is 1.09 fold enrichment (6-mer frequency, TF over GST control) in [14]; 1.04 fold enrichment (6-mer frequency, TF over GST control) in assay [15]; 1.14 fold enrichment (6-mer frequency, TF over GST control) in assay [16]; 1 fold enrichment (6-mer frequency, TF over GST control) in assay [18]; 1.22 fold enrichment (6-mer frequency, TF over GST control) in assay [17].

For the origin of these results see PMC7862700, “An all-to-all approach to the identification of sequence-specific readers for epigenetic DNA modifications on cytosine”.
